# The full list was thinned out, with the strongest signals kept by preference.
# B1: Epa1-NP (Candida glabrata), Q6VBJ0 (protein)
# chain: MILNPALFLNKCVCIYTTLILLLLTNGGYATSSNDISLASKDPTTFPLGCSPDITTPKKGLSMELYSYDFRKKGSYPCWDAAYLDPNYPRTGYKSHRLLAKVDGVTGNINFYYHATKGCTPQLGHLPASYNYPKPLTMTNFTMLLYGYFRPKVTGFHTFTISADDLLFVNFGAGNAFDCCRRDSSADHFGNYQAYAIWGSKTAKDELTVHLDAGVYYPIRLFYNNREYDGALSFTFKTESNENTVSDFSEYFFSLDDTEEGCPGLISYDSSCASVKTSKIIGIDYHTETPNENLVPITKTIYHLGIPCTGTTTTPLCGSGFYDPLANKCVTINTSSTSSVTKTTSHTTSKEVSFHSSISSQKTLIPKSIPSPYGPIKSQSIPTEMETSSEISSSEYAFSDVISTPSHSPYTKKHSSLNSSSYTSTVIHSLTSYSISQGIFSTSLSEQNITSKSSTDKFSTATSMSNNITQSSIIISQFSTNNENYTTTSMHTSSDKISTETLNNSISTTTSILFSNSSTILKNNTTIISSDKDTHYHPVNPTIVCSTNKTEIICASITQPSISNSNNHWSSSVLKFNSTTVRSTLPSSAGSNETSINVPFSSSTESNTSTSSTSTSNSKMVRSTLPSSAGSNETSISVPFSSSTESNTSTSSTSTSNSKMVRSTLPSSAGSNETSINVPFSSSTESNTSTSSTSTSNSKTVRSTPFSSAGIIMTSLSQRNNKSASSYASSNSKCYNTADSCRKVHSTPSYLLTSSYTSEGVDYDCSLVSTKLKINDTNCVNNKHTTKSCLKTSVTTTIPTLEIKTARKSSSNTIGLHSYPTSSPNKSISSAPIIGYISSFKTIKTASPSYQTSDLTTITTITSLNNPGSTAVENTHESNDKSRKTSSNDISSKHSVIKETKDAVESSNKSHQTNTLKCSSIIIASSSHNSYESLGGTTLTLTLSKVYSPQNNDTLPFLEISEVNPSRTVLPESSKMMQYLTSTEERNKTARNTIATNIVSISTFHFEGEGNAIRMGYTQLLLMLIGIIVMNIGT
# What was measured:
# Test in all cases: glycan array binding signal (z-score within array); higher = stronger binding
# Conditions in all cases: glycan notation: IUPAC condensed, linker removed
# [1] = molecular target: Gal(b1-4)GlcNAc(b1-6)[Gal(b1-3)]GlcNAc
# How it was run: (§1)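 The Consortium for Functional Glycomics database supplied 3228 glycan arrays, of which those lacking an available protein sequence were dropped. The binding signal, a within-array Z-score, was averaged across arrays of the same protein sequence and across linkers. Negative scores can be read as non-binding.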
# [2] = molecular target: Gal3S(b1-3)[Fuc(a1-4)]GlcNAc
# How it was run: as §1
# [3] = molecular target: GalNAc(a1-3)Fuc(a1-2)Gal(b1-4)GlcNAc(b1-3)[GalNAc(a1-3)Fuc(a1-2)Gal(b1-4)GlcNAc(b1-6)]GalNAc
# How it was run: as §1
# GalNAc(a1-3)GalNAc = molecular target: GalNAc(a1-3)GalNAc
# How it was run: as §1
# [4] = molecular target: GalNAc(b1-3)Gal(a1-4)Gal(b1-4)GlcNAc
# How it was run: as §1
# GalNAc(b1-3)GalNAc = molecular target: GalNAc(b1-3)GalNAc
# How it was run: as §1
# GalNAc(b1-4)Gal(b1-4)Glc = molecular target: GalNAc(b1-4)Gal(b1-4)Glc
# How it was run: as §1
# [5] = molecular target: GalNAc(b1-4)GlcNAc(b1-3)GalNAc(b1-4)GlcNAc
# How it was run: as §1
# GalNAc3S(b1-4)GlcNAc3S = molecular target: GalNAc3S(b1-4)GlcNAc3S
# How it was run: as §1
# Glc(a1-6)Glc(a1-6)Glc = molecular target: Glc(a1-6)Glc(a1-6)Glc
# How it was run: as §1
# [6] = molecular target: GlcNAc(a1-3)Gal(b1-4)GlcNAc
# How it was run: as §1
# [7] = molecular target: GlcNAc(a1-4)Gal(b1-4)GlcNAc(b1-3)Gal(b1-4)GlcNAc
# How it was run: as §1
# [8] = molecular target: GlcNAc(b1-2)[GlcNAc(b1-4)]Man(a1-3)[GlcNAc(b1-4)][GlcNAc(b1-2)[GlcNAc(b1-6)]Man(a1-6)]Man(b1-4)GlcNAc(b1-4)[Fuc(a1-6)]GlcNAc
# How it was run: as §1
# [9] = molecular target: GlcNAc(b1-3)Gal(b1-4)GlcNAc(b1-3)Gal(b1-4)GlcNAc(b1-2)[GlcNAc(b1-3)Gal(b1-4)GlcNAc(b1-3)Gal(b1-4)GlcNAc(b1-6)]Man(a1-6)[GlcNAc(b1-3)Gal(b1-4)GlcNAc(b1-3)Gal(b1-4)GlcNAc(b1-2)Man(a1-3)]Man(b1-4)GlcNAc(b1-4)[Fuc(a1-6)]GlcNAc
# How it was run: as §1
# [10] = molecular target: GlcNAc(b1-3)Gal(b1-4)GlcNAc(b1-3)GalNAc
# How it was run: as §1
# [11] = molecular target: GlcNAc(b1-3)[GlcNAc(b1-6)]GalNAc
# How it was run: as §1
# [12] = molecular target: GlcNAc(b1-4)GlcNAc(b1-4)GlcNAc(b1-4)GlcNAc(b1-4)GlcNAc(b1-4)GlcNAc
# How it was run: as §1
# [13] = molecular target: Man(a1-3)[Man(a1-6)]Man(b1-4)GlcNAc(b1-4)GlcNAc
# How it was run: as §1
# [14] = molecular target: Neu5Ac(a2-3)Gal(b1-4)GlcNAc(b1-2)[Neu5Ac(a2-3)Gal(b1-4)GlcNAc(b1-4)]Man(a1-3)[GlcNAc(b1-4)][Neu5Ac(a2-3)Gal(b1-4)GlcNAc(b1-4)Man(a1-6)]Man(b1-4)GlcNAc(b1-4)GlcNAc
# How it was run: as §1
# [15] = molecular target: Neu5Ac(a2-3)Gal(b1-4)GlcNAc(b1-3)Gal(b1-4)GlcNAc(b1-3)GalNAc
# How it was run: as §1
# [16] = molecular target: Neu5Ac(a2-3)GalNAc(b1-4)GlcNAc
# How it was run: as §1
# Neu5Ac(a2-6)Gal = molecular target: Neu5Ac(a2-6)Gal
# How it was run: as §1
# [17] = molecular target: Neu5Ac(a2-6)Gal(b1-4)GlcNAc(b1-2)Man(a1-3)[GlcNAc(b1-2)Man(b1-4)GlcNAc(b1-2)Man(a1-6)]Man(b1-4)GlcNAc(b1-4)GlcNAc
# How it was run: as §1
# [18] = molecular target: Neu5Ac(a2-6)Gal(b1-4)GlcNAc6S
# How it was run: as §1
# [19] = molecular target: Neu5Ac(a2-6)GlcNAc(b1-4)GlcNAc
# How it was run: as §1
# [20] = molecular target: Neu5Gc(a2-3)Gal(b1-3)GlcNAc
# How it was run: as §1
# Neu5Gc(a2-3)Gal(b1-4)Glc = molecular target: Neu5Gc(a2-3)Gal(b1-4)Glc
# How it was run: as §1
# [21] = molecular target: Neu5Gc(a2-8)Neu5Ac(a2-3)Gal(b1-4)GlcNAc
# How it was run: as §1
# [22] = molecular target: Neu5Gc(a2-8)Neu5Gc(a2-3)Gal(b1-4)GlcNAc
# How it was run: as §1
binder,measurement,setting,value
B1,glycan array binding signal (z-score),[1],2.48
same,glycan array binding signal (z-score),[2],-0.293
same,glycan array binding signal (z-score),[3],-0.254
same,glycan array binding signal (z-score),GalNAc(a1-3)GalNAc,-0.306
same,glycan array binding signal (z-score),[4],-0.325
same,glycan array binding signal (z-score),GalNAc(b1-3)GalNAc,-0.293
same,glycan array binding signal (z-score),GalNAc(b1-4)Gal(b1-4)Glc,-0.286
same,glycan array binding signal (z-score),[5],-0.291
same,glycan array binding signal (z-score),GalNAc3S(b1-4)GlcNAc3S,-0.283
same,glycan array binding signal (z-score),Glc(a1-6)Glc(a1-6)Glc,-0.338
same,glycan array binding signal (z-score),[6],-0.317
same,glycan array binding signal (z-score),[7],-0.217
same,glycan array binding signal (z-score),[8],-0.285
same,glycan array binding signal (z-score),[9],-0.27
same,glycan array binding signal (z-score),[10],-0.287
same,glycan array binding signal (z-score),[11],-0.284
same,glycan array binding signal (z-score),[12],-0.319
same,glycan array binding signal (z-score),[13],-0.374
same,glycan array binding signal (z-score),[14],-0.295
same,glycan array binding signal (z-score),[15],-0.291
same,glycan array binding signal (z-score),[16],-0.338
same,glycan array binding signal (z-score),Neu5Ac(a2-6)Gal,-0.276
same,glycan array binding signal (z-score),[17],-0.296
same,glycan array binding signal (z-score),[18],-0.31
same,glycan array binding signal (z-score),[19],-0.281
same,glycan array binding signal (z-score),[20],-0.348
same,glycan array binding signal (z-score),Neu5Gc(a2-3)Gal(b1-4)Glc,-0.308
same,glycan array binding signal (z-score),[21],-0.286
same,glycan array binding signal (z-score),[22],-0.286

# — the supplement of paper PMC8728848
